# Source: PubChem BioAssay (NCATS)
# Values without a mark were called inactive. Results filed as inconclusive are left out. A call without a number means that no potency is given here. Activity calls are given as the source filed them. Unless noted, calls come from the whole dose curve; as a rule, active = well fitted curve in the direction sought with a large enough effect; inconclusive = small, poorly fitted or top-dose-only effect, or another doubt; inactive = no such curve, though single readings can be large; an effect the other way counts as inactive or inconclusive.
# How the values were obtained:
# [1] = Validation of Assay for Modulators of Lamin A Splicing (AID 1459; active = well fitted curve in the direction sought with a large enough effect in the signal ratio; the % refers to the signal ratio;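 note: cells exposed to compound for two days before reading; ratio rise marks activators and ratio drop marks inhibitors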)
# Method in brief: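 HeLa S3 lamin A-EGFP/DsRed2 stable clone, 600 cells/well, Opti-MEM 2% FBS; compounds by pin tool; 48 hrs, 37 °C/5% CO2; Acumen 488 nm scan, objects 10-100 um; GFP/RFP intensity ratio.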
# [2] = biological target: DNA repair nuclease/redox regulator APEX1 (Homo sapiens) (UniProt P27695); experiment: qHTS Validation Assay for Inhibitors of the Human Apurinic/apyrimidinic Endonuclease 1 (APE1) (AID 1705; note: potency is the fitted concentration of half-maximal effect)
# DNA repair nuclease/redox regulator APEX1 (Homo sapiens), sequence (P27695 whole entry, looked up): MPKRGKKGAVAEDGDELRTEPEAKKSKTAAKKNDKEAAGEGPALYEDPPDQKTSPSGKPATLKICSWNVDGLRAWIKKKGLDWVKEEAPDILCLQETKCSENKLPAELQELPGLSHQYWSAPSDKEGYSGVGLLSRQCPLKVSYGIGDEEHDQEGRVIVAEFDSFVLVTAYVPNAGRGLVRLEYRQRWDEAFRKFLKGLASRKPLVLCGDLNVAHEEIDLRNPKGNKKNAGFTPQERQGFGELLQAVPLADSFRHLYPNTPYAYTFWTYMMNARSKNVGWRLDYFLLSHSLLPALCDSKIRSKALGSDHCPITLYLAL
# Method in brief: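 qHTS, 1536-well. APE1 + cpd 15 min RT → 50 nM TAMRA/BHQ-2 THF-abasic dsDNA substrate → kinetic fluorescence, 3 reads/60 s; delta(read3−read1) = reaction progress. No-enzyme buffer = negative control.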
# [3] = Counterscreen for APE1 Inhibitors: Fluorescent Dye Displacement Validation Assay (AID 1707)
# Method in brief: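 Counterscreen flags promiscuous DNA binders: compounds displacing ThO from duplex DNA (abasic THF site, 50 nM) reduce 540 nm emission (480 nm excitation). ThO 250 nM final; Tris-HCl pH 7.5 with NaCl, MgCl2 and Tween-20.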
# [4] = biological target: Endonuclease 4 (Escherichia coli (strain K12)) (UniProt P0A6C1); experiment: Counterscreen for APE1 Inhibitors: qHTS Validation Assay for Inhibitors of Endonuclease IV (AID 1708)
# Method in brief: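 Incision of a double-stranded 50 nM TAMRA/BHQ-2 abasic substrate was followed kinetically (525/598 nm, reads every 60 s) after 15 min enzyme–compound preincubation with 2 nM EndoIV in pH 7.5 Tris buffer with MgCl2, DTT and Tween-20; concentration-response format.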
# [5] = qHTS for differential inhibitors of proliferation of Plasmodium falciparum line 7G8 (AID 1815);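 note: parasite growth measured after three days of incubation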
# [6] = qHTS for differential inhibitors of proliferation of Plasmodium falciparum line GB4 (AID 1816); details: Potency: Plasmodium falciparum GB4 proliferation inhibition
# [7] = qHTS for differential inhibitors of proliferation of Plasmodium falciparum line 3D7 (AID 1876);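 note: parasite growth measured after three days of culture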
# [8] = qHTS for differential inhibitors of proliferation of Plasmodium falciparum line D10 (AID 1877);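 note: parasites grown with compound for 72 h before DNA staining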
# [9] = qHTS for differential inhibitors of proliferation of Plasmodium falciparum line Dd2 (AID 1882); details: Potency: Plasmodium falciparum Dd2 proliferation inhibition; note: nearly all actives have a fitted effect of over 65% in size
# Method in brief: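 SYBR Green DNA fluorescence (ex 485, em 535 nm) after overnight lysis quantifies parasite growth; compound exposure lasted 72 h at 37 C on infected red cells at 2.5% hematocrit, 0.3% parasitemia (final). Artemisinin 0.29 uM and vehicle wells define normalization.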
# [10] = qHTS for differential inhibitors of proliferation of Plasmodium falciparum line W2 (AID 1883); details: Potency: Plasmodium falciparum W2 proliferation inhibition;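 note: parasites grown with compound for 72 h before lysis and staining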
# [11] = qHTS for differential inhibitors of proliferation of Plasmodium falciparum line HB3 (AID 1886); details: Potency: Plasmodium falciparum HB3 proliferation inhibition;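 note: parasites grown with compound for 72 h before SYBR Green readout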
# [12] = qHTS Assay for Modulators of Human Peripheral Myelin Protein 22 (PMP22) Expression/Activity (AID 1967; active = well fitted curve in the direction sought with a large enough effect in the signal ratio; the % refers to the signal ratio)
# Method in brief: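 Luminescence ratio of Pmp22 promoter-driven green luciferase to EF-alpha-driven red luciferase, in engineered mouse MSC80 Schwann cells, served as read-out. Compounds were incubated 24h; untreated cells defined 0% Activity; curves were classified by r2, magnitude and activity.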
# [13] = biological target: Ferritin light chain (Equus caballus) (UniProt P02791); experiment: qHTS Validation Assay for Identification of Novel General Anesthetics (AID 2323)
# Ferritin light chain (Equus caballus), sequence (P02791 2-175 limits assumed): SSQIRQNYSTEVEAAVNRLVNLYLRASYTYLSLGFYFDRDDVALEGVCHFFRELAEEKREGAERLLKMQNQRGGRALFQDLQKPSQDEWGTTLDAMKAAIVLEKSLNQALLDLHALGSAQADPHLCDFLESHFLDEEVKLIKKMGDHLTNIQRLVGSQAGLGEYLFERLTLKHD
# Method in brief: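 Fluorescence at 535 nm (excitation 380 nm) reported loss of 1-AMA binding to horse-spleen apoferritin (10 uM) in PBS with 50% saturated 1-aminoanthracene, after 10 min room-temperature incubation with compound; values from Hill fits of normalized response.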
# [14] = biological target: ATP-dependent DNA helicase Q1 (Homo sapiens) (UniProt P46063); experiment: qHTS Validation Assay for Inhibitors of RecQ-Like Dna Helicase 1 (RECQ1) (AID 2353)
# ATP-dependent DNA helicase Q1 (Homo sapiens), sequence (P46063 whole entry, looked up): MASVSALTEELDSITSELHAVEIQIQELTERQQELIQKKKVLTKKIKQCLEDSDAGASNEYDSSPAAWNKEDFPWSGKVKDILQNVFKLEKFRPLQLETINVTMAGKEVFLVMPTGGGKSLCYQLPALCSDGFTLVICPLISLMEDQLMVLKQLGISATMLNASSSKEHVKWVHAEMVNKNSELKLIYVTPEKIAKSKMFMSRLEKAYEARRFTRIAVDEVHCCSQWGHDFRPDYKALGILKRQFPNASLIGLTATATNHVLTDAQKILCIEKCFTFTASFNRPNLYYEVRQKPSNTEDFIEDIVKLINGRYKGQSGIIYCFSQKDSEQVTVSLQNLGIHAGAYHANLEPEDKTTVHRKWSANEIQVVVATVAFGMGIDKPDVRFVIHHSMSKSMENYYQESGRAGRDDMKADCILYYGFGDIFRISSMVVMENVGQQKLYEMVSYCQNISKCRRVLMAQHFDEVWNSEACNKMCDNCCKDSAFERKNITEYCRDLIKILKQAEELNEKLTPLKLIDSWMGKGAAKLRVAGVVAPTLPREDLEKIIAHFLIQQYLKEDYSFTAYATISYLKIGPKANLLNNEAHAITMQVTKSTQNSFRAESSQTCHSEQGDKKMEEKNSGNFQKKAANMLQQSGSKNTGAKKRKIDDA
# Method in brief: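 RECQ1T1 50 nM; forked duplex (20 bp + 30-nt ss tails) 200 nM, ATP 2 mM final; pH 8.0, 2 mM MgCl2, 2.5 ug/ml poly(dI-dC); 15 min compound preincubation; discontinuous kinetic read over 2 h at RT.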
# [15] = Validation screen for small molecules that induce DNA re-replication in MCF 10A normal breast cells (AID 463097); note: nearly all actives have a fitted effect of over 60% in size
# Method in brief: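 Image-based qHTS: normal breast cells are incubated with compound for 48 hr, stained with Hoechst, and scanned for total nuclear fluorescence. Compounds raising the fraction of nuclei with elevated DNA content count as re-replication inducers.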
# [16] = Quantitative high throughput screen for delayed death inhibitors of the malarial parasite plastid, 96 hour incubation (AID 488745);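 note: luciferase-expressing P. falciparum in erythrocytes at 2% hematocrit and 0.1% parasitemia; nearly all actives have a fitted effect of over 70% in size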
# Method in brief: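 Readout is firefly luciferase luminescence from an integrated reporter in P. falciparum; lower signal marks inhibited growth. Cultures at 2% hematocrit and 0.1% parasitemia were treated with compound across two generations (96 h, 37 C, 5% CO2).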
# [17] = Quantitative high throughput screen for delayed death inhibitors of the malarial parasite plastid, 48 hour incubation (AID 488752); note: nearly all actives have a fitted effect of over 65% in size
# Method in brief: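 First, compound was pinned into RPMI 1640 medium containing 0.5% Albumax. Next, reporter-parasite-infected erythrocytes were added to 2% hematocrit and 0.1% parasitemia. After 48 h at 37 C under 5% CO2, luciferase detection reagent was added and luminescence read.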
# [18] = biological target: M-phase phosphoprotein 8 (Homo sapiens) (UniProt Q99549); experiment: qHTS Validation Assay for Inhibitors for MPP8 Chromodomain Interactions with Methylated Histone Tails (AID 488949); note: potency is the fitted concentration of half-maximal effect; nearly all actives have a fitted effect of over 55% in size
# M-phase phosphoprotein 8 (Homo sapiens), sequence (Q99549 whole entry, looked up): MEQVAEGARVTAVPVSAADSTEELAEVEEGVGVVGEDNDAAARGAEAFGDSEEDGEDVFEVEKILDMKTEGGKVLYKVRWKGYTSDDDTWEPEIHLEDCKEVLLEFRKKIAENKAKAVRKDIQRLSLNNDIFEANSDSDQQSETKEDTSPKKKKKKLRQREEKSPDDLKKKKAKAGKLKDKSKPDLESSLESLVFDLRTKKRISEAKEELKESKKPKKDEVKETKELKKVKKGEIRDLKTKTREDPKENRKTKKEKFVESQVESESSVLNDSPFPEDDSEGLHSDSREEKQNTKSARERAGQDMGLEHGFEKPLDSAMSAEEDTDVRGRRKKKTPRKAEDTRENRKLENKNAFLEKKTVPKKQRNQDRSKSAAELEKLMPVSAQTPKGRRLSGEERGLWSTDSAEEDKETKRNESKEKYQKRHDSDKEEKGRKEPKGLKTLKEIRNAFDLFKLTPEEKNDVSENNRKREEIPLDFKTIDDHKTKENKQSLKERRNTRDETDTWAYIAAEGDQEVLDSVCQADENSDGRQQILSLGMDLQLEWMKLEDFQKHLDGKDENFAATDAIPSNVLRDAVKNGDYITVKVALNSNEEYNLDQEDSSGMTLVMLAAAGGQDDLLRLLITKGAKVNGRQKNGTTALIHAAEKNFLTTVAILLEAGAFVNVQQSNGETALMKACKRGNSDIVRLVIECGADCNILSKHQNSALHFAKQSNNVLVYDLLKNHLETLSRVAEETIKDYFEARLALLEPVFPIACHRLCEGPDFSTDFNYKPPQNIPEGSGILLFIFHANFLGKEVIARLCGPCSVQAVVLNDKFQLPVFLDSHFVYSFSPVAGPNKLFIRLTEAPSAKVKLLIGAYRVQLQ
# Method in brief: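 50 nM MPP8 + 50 nM b-H3K9me3 peptide, PBS pH 7.4/0.01% Tween-20, 30 min RT; + cpd 30 min RT; + AlphaScreen donor/Ni-chelate acceptor beads 10 ug/mL final, 30 min dark; luminescence read.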
# [19] = biological target: Thyrotropin receptor (Homo sapiens) (UniProt P16473); experiment: qHTS Assay for Antagonists of the Thyroid Stimulating Hormone Receptor (AID 488980)
# Thyrotropin receptor (Homo sapiens), sequence (P16473 whole entry, looked up): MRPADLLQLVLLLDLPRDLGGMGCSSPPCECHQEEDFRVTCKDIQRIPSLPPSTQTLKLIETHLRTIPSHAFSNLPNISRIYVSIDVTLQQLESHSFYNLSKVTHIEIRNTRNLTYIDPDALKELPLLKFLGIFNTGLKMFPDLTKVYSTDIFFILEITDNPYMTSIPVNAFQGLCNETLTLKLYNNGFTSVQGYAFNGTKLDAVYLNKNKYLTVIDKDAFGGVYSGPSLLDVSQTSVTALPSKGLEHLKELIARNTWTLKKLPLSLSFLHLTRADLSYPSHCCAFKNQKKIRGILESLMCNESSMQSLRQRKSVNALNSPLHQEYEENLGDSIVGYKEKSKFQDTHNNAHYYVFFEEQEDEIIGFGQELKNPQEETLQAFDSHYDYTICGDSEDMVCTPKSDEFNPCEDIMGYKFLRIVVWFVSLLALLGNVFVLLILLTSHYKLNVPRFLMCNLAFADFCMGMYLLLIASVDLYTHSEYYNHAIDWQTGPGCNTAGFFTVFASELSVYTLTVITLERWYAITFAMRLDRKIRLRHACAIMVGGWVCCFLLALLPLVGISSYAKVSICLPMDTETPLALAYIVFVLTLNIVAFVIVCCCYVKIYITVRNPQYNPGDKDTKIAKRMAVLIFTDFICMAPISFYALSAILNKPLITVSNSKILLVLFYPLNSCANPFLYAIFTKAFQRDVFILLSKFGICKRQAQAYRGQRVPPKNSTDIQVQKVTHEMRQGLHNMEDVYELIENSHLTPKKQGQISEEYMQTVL
# Method in brief: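 Readout is cAMP by HTRF competition between cellular cAMP and cAMP-d2 for a cryptate-labelled antibody. Antagonism was assessed in TSHR-transfected HEK293 cells stimulated with 4 nM TSH (EC80, final) in the presence of RO 20-1724.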
# [20] = biological target: Thyrotropin-releasing hormone receptor (Homo sapiens) (UniProt P34981); experiment: qHTS for Small Molecule Agonists and Allosteric Enhancers of Human TRH Receptor: Validation Screen for Agonists (AID 493127;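 active = calcium activation more than 3 SD above the typical response in the agonist read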;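 note: intracellular calcium rise by fluo-8 fluorescence before TRH EC20 addition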); details: TRH receptor agonist cell assay; at 2 µM; hits give high values
# Thyrotropin-releasing hormone receptor (Homo sapiens), sequence (P34981 whole entry, looked up): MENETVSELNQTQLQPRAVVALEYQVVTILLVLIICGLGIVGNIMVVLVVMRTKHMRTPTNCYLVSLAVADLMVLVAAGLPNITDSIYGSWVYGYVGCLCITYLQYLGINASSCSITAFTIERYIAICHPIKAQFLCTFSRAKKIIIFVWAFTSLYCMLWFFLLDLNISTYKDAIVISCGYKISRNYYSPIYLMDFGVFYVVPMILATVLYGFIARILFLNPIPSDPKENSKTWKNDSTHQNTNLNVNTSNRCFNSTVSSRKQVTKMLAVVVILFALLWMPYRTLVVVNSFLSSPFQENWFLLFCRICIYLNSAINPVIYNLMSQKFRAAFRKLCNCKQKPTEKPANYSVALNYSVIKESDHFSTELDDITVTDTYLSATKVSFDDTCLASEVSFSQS
# Method in brief: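 Compounds are added by online pintool to dye-loaded TRHR cells while fluorescence is recorded every second. A rise in calcium signal during the agonist read marks activation; a later 10 nM TRH addition (EC20) serves the separate enhancer mode.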
# [21] = biological target: Galactokinase (Homo sapiens) (UniProt P51570); experiment: qHTS Validation Assay for Inhibitors of Human Galactokinase (GALK) (AID 493189)
# Galactokinase (Homo sapiens), sequence (P51570 whole entry, looked up): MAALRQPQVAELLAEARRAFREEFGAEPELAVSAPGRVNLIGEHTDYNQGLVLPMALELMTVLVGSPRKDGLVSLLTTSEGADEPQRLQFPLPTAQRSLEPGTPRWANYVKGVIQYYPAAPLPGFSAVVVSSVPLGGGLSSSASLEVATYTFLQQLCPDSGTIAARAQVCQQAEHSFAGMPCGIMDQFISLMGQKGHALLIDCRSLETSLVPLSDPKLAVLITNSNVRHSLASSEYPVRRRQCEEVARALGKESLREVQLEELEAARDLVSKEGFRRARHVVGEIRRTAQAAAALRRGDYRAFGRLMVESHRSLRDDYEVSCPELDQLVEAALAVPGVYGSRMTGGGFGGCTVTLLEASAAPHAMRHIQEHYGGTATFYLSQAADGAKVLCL
# Method in brief: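 5 nM GALK / 100 uM galactose / 35 uM ATP, 20 mM HEPES pH8.0, 5 mM MgCl2, 60 mM NaCl, 1 mM DTT, 0.01% BSA (final). RT 1 h; Kinase-Glo Plus luminescence.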
# [22] = Validation screen for small molecules that induce DNA re-replication in SW480 colon adenocarcinoma cells (AID 504364)
# Method in brief: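 Image-based qHTS: compounds were incubated with SW480 cells for 48 hr, nuclei stained with Hoechst, and per-nucleus fluorescence intensity scanned to flag cells with excess DNA content.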
# [23] = biological target: Voltage-gated inwardly rectifying potassium channel KCNH2 (Homo sapiens) (UniProt Q12809); experiment: qHTS Assay for Small Molecule Inhibitors of the Human hERG Channel Activity (AID 588834);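 note: top concentration of the series differs between compounds; lower thallium flux fluorescence means stronger hERG block; nearly all actives have a fitted effect of over 50% in size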
# Voltage-gated inwardly rectifying potassium channel KCNH2 (Homo sapiens), sequence (Q12809 whole entry, looked up): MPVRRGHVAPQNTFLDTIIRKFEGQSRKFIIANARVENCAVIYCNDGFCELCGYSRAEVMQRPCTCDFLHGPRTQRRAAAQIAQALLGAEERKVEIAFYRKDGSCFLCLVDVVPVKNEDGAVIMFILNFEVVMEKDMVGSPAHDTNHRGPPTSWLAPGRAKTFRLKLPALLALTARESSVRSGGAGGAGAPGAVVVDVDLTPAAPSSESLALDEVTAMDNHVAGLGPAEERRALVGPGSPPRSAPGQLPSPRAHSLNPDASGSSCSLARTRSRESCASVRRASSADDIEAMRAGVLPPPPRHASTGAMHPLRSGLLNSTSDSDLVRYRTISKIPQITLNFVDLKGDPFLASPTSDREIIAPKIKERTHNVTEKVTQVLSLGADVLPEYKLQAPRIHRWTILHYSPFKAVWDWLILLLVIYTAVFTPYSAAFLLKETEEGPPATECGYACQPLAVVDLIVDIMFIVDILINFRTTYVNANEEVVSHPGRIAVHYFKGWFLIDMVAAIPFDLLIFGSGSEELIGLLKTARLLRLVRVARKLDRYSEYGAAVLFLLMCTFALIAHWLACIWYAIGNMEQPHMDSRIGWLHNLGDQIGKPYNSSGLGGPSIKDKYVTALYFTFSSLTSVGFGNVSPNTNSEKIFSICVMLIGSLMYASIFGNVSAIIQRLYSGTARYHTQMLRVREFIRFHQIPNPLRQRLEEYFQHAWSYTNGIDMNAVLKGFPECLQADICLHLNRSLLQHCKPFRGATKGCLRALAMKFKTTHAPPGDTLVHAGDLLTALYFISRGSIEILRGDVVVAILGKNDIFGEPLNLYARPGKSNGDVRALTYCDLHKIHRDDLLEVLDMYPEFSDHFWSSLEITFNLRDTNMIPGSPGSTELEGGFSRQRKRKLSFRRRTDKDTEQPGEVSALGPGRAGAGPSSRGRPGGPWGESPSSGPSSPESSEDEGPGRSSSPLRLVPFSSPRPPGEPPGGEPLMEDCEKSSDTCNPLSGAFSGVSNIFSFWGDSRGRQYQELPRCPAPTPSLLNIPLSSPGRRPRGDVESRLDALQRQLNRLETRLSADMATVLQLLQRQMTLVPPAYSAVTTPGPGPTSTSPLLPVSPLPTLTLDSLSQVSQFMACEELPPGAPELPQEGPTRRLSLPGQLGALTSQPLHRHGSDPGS
# Method in brief: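 Step 1: BacMam hERG transduction of U2OS, 4 hrs RT. Step 2: overnight 37 °C, plate 2000 cells/well, 4 hr. Step 3: FluxOR load, compound 10 min, stimulate, read fluorescence.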
# [24] = qHTS assay for small molecule agonists of the antioxidant response element (ARE) signaling pathway measured by Nrf2-dependant transcriptional activity (AID 720636; active = well fitted curve in the direction sought with a large enough effect in the repeat runs; an effect the other way counts as inactive or inconclusive;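 note: HepG2 cells with an ARE-driven luciferase reporter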)
# Method in brief: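 HepG2 ARE-luc reporter line, 1% dialyzed FBS; 6 hr attachment at 37 C, compound pinned in, 16 hr at 37 C/5% CO2; ONE-Glo, 30 min RT, luminescence read.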
# [25] = qHTS profiling for inhibitors of Plasmodium falciparum proliferation (AID 504749); note: nearly all actives have a fitted effect of over 60% in size; details: P. falciparum in erythrocytes, SYBR Green DNA, 72 h, at 28.7 µM (top of the series)
# Method in brief: (§1)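 SYBR Green fluorescence of parasite DNA, read after lysis and overnight dark incubation, measured growth over 72 h in erythrocyte culture at 0.3% parasitemia and 2.5% hematocrit. Data normalised to DMSO and 0.29 uM artemisinin, with plate-drift correction.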
# 3D7 = experiment: as above; details: P. falciparum in erythrocytes, SYBR Green DNA, 72 h; series mostly up to 28.7 µM
# Method in brief: as §1
# AA1029 = experiment: as above; details: P. falciparum in erythrocytes, SYBR Green DNA, 72 h; series mostly up to 28.7 µM
# Method in brief: as §1
# AS120 = experiment: as above; details: P. falciparum in erythrocytes, SYBR Green DNA, 72 h; series mostly up to 28.7 µM
# Method in brief: as §1
structure (smiles),measurement,setting,value
N[C@H](Cc1ccc(O)c(O)c1)C(=O)O,outcome,[1],inactive
same,Potency,[2],10 µM (active)
same,Potency,[3],inactive
same,outcome,[4],inactive
same,Potency,[5],inactive
same,Potency,[6],inactive
same,Potency,[7],inactive
same,Potency,[8],inactive
same,Potency,[9],inactive
same,Potency,[10],inactive
same,Potency,[11],inactive
same,outcome,[12],inactive
same,outcome,[13],inactive
same,Potency,[14],inactive
same,outcome,[15],inactive
same,Potency,[16],inactive
same,Potency,[17],inactive
same,Potency,[18],17.8 µM (active)
same,outcome,[19],inactive
same,activation,[20],0.688%
same,outcome,[21],inactive
same,outcome,[22],inactive
same,Potency,[23],inactive
same,outcome,[24],inactive
same,"activity, negative = inhibition",[25]; parasite line A,9.99%
same,"activity, negative = inhibition",[25]; parasite line B,20.6%
same,Potency,3D7,inactive
same,Potency,AA1029,inactive
same,Potency,AS120,inactive
